PMC10812921, “Transcriptional Coactivator BOB1 (OBF1, OCA-B) Modulates the Specificity of DNA Recognition by the POU-Domain Factors OCT1 and OCT2 in a Monomeric Configuration”

How the values were obtained:
POU1 (OCT1 POU domain) = POU1 (OCT1 POU domain) (human, UniProt P14859 260-458); assay: EMSA-SELEX-seq; no BOB1; 20 mM Tris-HCl pH 7.6, 140 mM NaCl, 10% glycerol, 0.5 mM EDTA, 0.05% Triton X-100, 0.1 mg/mL BSA, 0.1 mg/mL poly(dI-dC), 5 mM DTT, room temperature, 20 min; high values mean tight binding; conditions: protein: recombinant; dsDNA, one strand shown
Outline: (§1)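 After expression in E. coli BL21, tagged POU-domain proteins were purified under denaturing conditions and then renatured. Each binding reaction held 30 ng protein and 300 ng of a PCR-amplified double-stranded random 35-nt library in 20 μL Tris–HCl pH 7.6 binding buffer, with or without 28 ng coactivator protein, for 20 min at RT. Bands holding complexes were cut from native 6% PAGE, eluted and PCR-amplified across four rounds, and the output was Illumina-sequenced. The value given for binding preference is the share, in percent, of sequenced 8-mers fitting a motif pattern.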

POU2 (OCT2 POU domain) = biological target: T1, POU2 (OCT2 POU domain) (human, UniProt P09086 175-386); assay: as above; conditions: protein: recombinant; dsDNA, one strand shown
T1 sequence: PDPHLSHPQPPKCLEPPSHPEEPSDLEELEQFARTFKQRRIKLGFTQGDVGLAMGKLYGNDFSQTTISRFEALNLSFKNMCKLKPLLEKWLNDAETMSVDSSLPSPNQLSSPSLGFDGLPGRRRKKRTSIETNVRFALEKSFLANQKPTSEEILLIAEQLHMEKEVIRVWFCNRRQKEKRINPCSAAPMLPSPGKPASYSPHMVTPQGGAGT
Outline: as §1

[1] = biological target: POU1 (OCT1 POU domain);BOB1 (OBF1, OCA-B) (human;human, UniProt P14859;Q16633 260-458;1-256, |); assay: EMSA-SELEX-seq; with BOB1 (ternary complex band); 20 mM Tris-HCl pH 7.6, 140 mM NaCl, 10% glycerol, 0.5 mM EDTA, 0.05% Triton X-100, 0.1 mg/mL BSA, 0.1 mg/mL poly(dI-dC), 5 mM DTT, room temperature, 20 min; high values mean tight binding; conditions: protein: recombinant;recombinant; copies: 1;1; dsDNA, one strand shown
Outline: as §1

[2] = biological target: T2, POU2 (OCT2 POU domain);BOB1 (OBF1, OCA-B) (human;human, UniProt P09086;Q16633 175-386;1-256, |); assay: as above; conditions: protein: recombinant;recombinant; copies: 1;1; dsDNA, one strand shown
T2 sequence 1: T1 sequence
T2 sequence 2: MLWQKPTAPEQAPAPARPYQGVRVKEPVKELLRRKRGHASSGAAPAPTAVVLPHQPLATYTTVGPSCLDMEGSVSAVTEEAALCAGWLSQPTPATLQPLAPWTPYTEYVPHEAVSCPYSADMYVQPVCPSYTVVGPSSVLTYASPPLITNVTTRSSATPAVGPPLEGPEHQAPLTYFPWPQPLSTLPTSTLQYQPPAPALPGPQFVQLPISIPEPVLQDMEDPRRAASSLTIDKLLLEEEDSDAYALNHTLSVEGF
Outline: as §1

Chain of POU1 (OCT1 POU domain) (P14859 260-458): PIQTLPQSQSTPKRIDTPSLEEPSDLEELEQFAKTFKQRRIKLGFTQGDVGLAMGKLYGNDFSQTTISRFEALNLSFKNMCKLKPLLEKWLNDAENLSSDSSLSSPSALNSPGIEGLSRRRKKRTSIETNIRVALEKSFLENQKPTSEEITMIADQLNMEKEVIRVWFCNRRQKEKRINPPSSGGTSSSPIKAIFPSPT

Sequence	binding signal (POU1 (OCT1 POU domain))	binding signal (POU2 (OCT2 POU domain))	binding signal [1]	binding signal [2]
ACGTTAAA	0.0412 % of ANNNNAAN 8-mers	0.0506 % of ANNNNAAN 8-mers	0.0371 % of ANNNNAAN 8-mers	0.0421 % of ANNNNAAN 8-mers
ACAATAAC	0.0248 % of ANNNNAAN 8-mers	0.0259 % of ANNNNAAN 8-mers	0.0211 % of ANNNNAAN 8-mers	0.0248 % of ANNNNAAN 8-mers
ATGGCAAC	0.0263 % of ANNNNAAN 8-mers	0.0219 % of ANNNNAAN 8-mers	0.0297 % of ANNNNAAN 8-mers	0.0264 % of ANNNNAAN 8-mers
ATGAGAAG	0.0709 % of ANNNNAAN 8-mers	0.088 % of ANNNNAAN 8-mers	0.0652 % of ANNNNAAN 8-mers	0.0553 % of ANNNNAAN 8-mers
ATTTCAAG	0.0542 % of ANNNNAAN 8-mers	0.0495 % of ANNNNAAN 8-mers	0.055 % of ANNNNAAN 8-mers	0.0561 % of ANNNNAAN 8-mers
AGATGAAT	0.119 % of ANNNNAAN 8-mers	0.171 % of ANNNNAAN 8-mers	0.0765 % of ANNNNAAN 8-mers	0.09 % of ANNNNAAN 8-mers
AGATTAAC	0.0885 % of ANNNNAAN 8-mers	0.0863 % of ANNNNAAN 8-mers	0.0414 % of ANNNNAAN 8-mers	0.0495 % of ANNNNAAN 8-mers
AAGCAAAC	0.0606 % of ANNNNAAN 8-mers	0.0386 % of ANNNNAAN 8-mers	0.0878 % of ANNNNAAN 8-mers	0.057 % of ANNNNAAN 8-mers
ATTCAAAA	0.365 % of ANNNNAAN 8-mers	0.277 % of ANNNNAAN 8-mers	0.427 % of ANNNNAAN 8-mers	0.278 % of ANNNNAAN 8-mers
ACGGAAAC	0.0198 % of ANNNNAAN 8-mers	0.019 % of ANNNNAAN 8-mers	0.0289 % of ANNNNAAN 8-mers	0.0305 % of ANNNNAAN 8-mers
AAACCAAC	0.0206 % of ANNNNAAN 8-mers	0.0104 % of ANNNNAAN 8-mers	0.0199 % of ANNNNAAN 8-mers	0.0215 % of ANNNNAAN 8-mers
AAGAGAAG	0.0339 % of ANNNNAAN 8-mers	0.0403 % of ANNNNAAN 8-mers	0.0402 % of ANNNNAAN 8-mers	0.0438 % of ANNNNAAN 8-mers
ATGTCAAA	0.0744 % of ANNNNAAN 8-mers	0.0673 % of ANNNNAAN 8-mers	0.0745 % of ANNNNAAN 8-mers	0.0652 % of ANNNNAAN 8-mers
ATCACAAG	0.0225 % of ANNNNAAN 8-mers	0.0334 % of ANNNNAAN 8-mers	0.0328 % of ANNNNAAN 8-mers	0.0446 % of ANNNNAAN 8-mers
ATCAAAAT	0.095 % of ANNNNAAN 8-mers	0.0932 % of ANNNNAAN 8-mers	0.106 % of ANNNNAAN 8-mers	0.0743 % of ANNNNAAN 8-mers
AATTAAAG	0.187 % of ANNNNAAN 8-mers	0.22 % of ANNNNAAN 8-mers	0.112 % of ANNNNAAN 8-mers	0.121 % of ANNNNAAN 8-mers
AGGCAAAT	0.77 % of ANNNNAAN 8-mers	0.546 % of ANNNNAAN 8-mers	2.22 % of ANNNNAAN 8-mers	2.15 % of ANNNNAAN 8-mers
ACTGCAAG	0.0133 % of ANNNNAAN 8-mers	0.0144 % of ANNNNAAN 8-mers	0.016 % of ANNNNAAN 8-mers	0.0107 % of ANNNNAAN 8-mers
ACTTCAAG	0.0194 % of ANNNNAAN 8-mers	0.0236 % of ANNNNAAN 8-mers	0.0168 % of ANNNNAAN 8-mers	0.0256 % of ANNNNAAN 8-mers
AGTCTAAT	0.147 % of ANNNNAAN 8-mers	0.166 % of ANNNNAAN 8-mers	0.0761 % of ANNNNAAN 8-mers	0.0958 % of ANNNNAAN 8-mers
ACAAAAAG	0.0549 % of ANNNNAAN 8-mers	0.0489 % of ANNNNAAN 8-mers	0.0683 % of ANNNNAAN 8-mers	0.0429 % of ANNNNAAN 8-mers
AGTCCAAT	0.0385 % of ANNNNAAN 8-mers	0.0466 % of ANNNNAAN 8-mers	0.0421 % of ANNNNAAN 8-mers	0.0371 % of ANNNNAAN 8-mers
ATCTAAAT	0.172 % of ANNNNAAN 8-mers	0.227 % of ANNNNAAN 8-mers	0.123 % of ANNNNAAN 8-mers	0.123 % of ANNNNAAN 8-mers
ACATAAAC	0.087 % of ANNNNAAN 8-mers	0.106 % of ANNNNAAN 8-mers	0.0652 % of ANNNNAAN 8-mers	0.0751 % of ANNNNAAN 8-mers
AAATGAAA	0.15 % of ANNNNAAN 8-mers	0.133 % of ANNNNAAN 8-mers	0.21 % of ANNNNAAN 8-mers	0.147 % of ANNNNAAN 8-mers
ACAACAAG	0.0248 % of ANNNNAAN 8-mers	0.0167 % of ANNNNAAN 8-mers	0.0187 % of ANNNNAAN 8-mers	0.014 % of ANNNNAAN 8-mers
ACGTGAAC	0.0153 % of ANNNNAAN 8-mers	0.0247 % of ANNNNAAN 8-mers	0.0215 % of ANNNNAAN 8-mers	0.0206 % of ANNNNAAN 8-mers
ATGCAAAC	0.543 % of ANNNNAAN 8-mers	0.445 % of ANNNNAAN 8-mers	1.35 % of ANNNNAAN 8-mers	1.27 % of ANNNNAAN 8-mers
